Screens: PubChem BioAssay, National Center for Advancing Translational Sciences (NCATS)
ELG1 genotoxic: genotoxicity induction in ELG1-luciferase HEK293T cells; actives 1.3% (n = 330,000); Potency, µM (series often up to 46 µM), inactives show at the top dose activity change, positive = activation, usual class: activators; HEK293T ELG1-luciferase reporter, luminescence, 16 h; note: % of control where 0% means no effect; nearly all actives have a fitted effect of over 60% in size
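After overnight (16 hr) compound treatment at 37 °C, ELG1-luciferase HEK293T cells were lysed with ONE-Glo; luminescence quantified 30 min later at room temperature.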
SMN2 splice enh: SMN2 splice variant enhancement | HEK293 SMN2-luciferase splicing reporter, luminescence, 30-36 h | Potency, µM (top dose mostly 46.1 µM), inactives show at the highest dose activity change, positive = activation, usual class: activators | actives 2.8% (n = 210,000); note: % of control where 0% means no effect; nearly all actives have a fitted effect of over 55% in size
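qHTS luciferase splicing reporter: luminescence rises when SMN2 exon 7 is included in transfected HEK293 cells. Compound exposure lasted 30-36 h at 37C, with 4.5 mM final sodium butyrate as control, followed by a ONE-Glo read.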
FLuc modulator: firefly luciferase modulation, counter-screen for miR-21 project; purified FLuc, Km substrates, luminescence inhibition; actives 6.9% (n = 360,000); Potency, µM (highest dose often 57.5 µM), for the others: top-dose activity change, negative = inhibition, actives largely listed as inhibitors;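 note: plate controls were vehicle for no effect and reference inhibitor for full effect; nearly all actives have a fitted effect of over 55% in size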
Target sequence (P08659 whole entry, looked up): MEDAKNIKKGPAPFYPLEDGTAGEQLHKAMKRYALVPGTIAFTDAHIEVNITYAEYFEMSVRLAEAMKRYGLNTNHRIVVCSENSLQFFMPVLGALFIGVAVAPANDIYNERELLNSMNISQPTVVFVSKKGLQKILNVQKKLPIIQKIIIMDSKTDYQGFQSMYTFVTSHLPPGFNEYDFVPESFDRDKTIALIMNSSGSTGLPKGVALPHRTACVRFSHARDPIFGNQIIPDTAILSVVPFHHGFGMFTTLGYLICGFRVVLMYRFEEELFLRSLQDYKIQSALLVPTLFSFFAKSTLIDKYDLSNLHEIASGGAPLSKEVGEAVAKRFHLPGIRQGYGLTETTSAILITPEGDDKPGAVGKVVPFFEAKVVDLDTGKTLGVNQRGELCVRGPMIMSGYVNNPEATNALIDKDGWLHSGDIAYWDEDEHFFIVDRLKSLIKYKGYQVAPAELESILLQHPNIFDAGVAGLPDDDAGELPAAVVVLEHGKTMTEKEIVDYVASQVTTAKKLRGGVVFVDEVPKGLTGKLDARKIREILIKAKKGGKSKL
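Purified P. pyralis luciferase (10nM final) with 10uM D-luciferin and 10uM ATP (Km levels) in 50mM Tris acetate pH 7.5, 10mM Mg acetate, 0.01% Tween-20, 0.05% BSA; qHTS 6-point titration, ~60 µM downward; luminescence read.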
NPC1 promoter act: NPC1 promoter activation. Huh7 NPC1 promoter luciferase reporter, 24 h. Potency, µM (highest dose often 9.22 µM), inactives show at the highest dose activation, actives largely listed as activators. actives 2.4% (n = 320,000). AID 485313; note: % of control where 0% means no effect; nearly all actives have a fitted effect of over 60% in size
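Compounds in DMSO were transferred onto Huh7 NPC1-luciferase reporter cells pre-incubated 2 h; after 24 h at 37 °C, Amplite reagent was dispensed and luminescence recorded 10 min later.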
Rab9 promoter act: activators of Rab9 promoter; Huh7 Rab9 promoter-luciferase reporter, luminescence, 24 h; Potency, µM (doses to about 9.22 µM), for the others: at the highest dose activation, negative = inhibition, actives largely listed as activators; actives 2.8% (n = 320,000); AID 485297; note: % of control where 0% means no effect; nearly all actives have a fitted effect of over 60% in size
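Using Huh7 cells stably transfected with Rab9 promoter–luciferase, compounds were incubated 24 h at 37 °C, 5% CO2; luciferase luminescence was read 10 min after reagent addition.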
ELG1 DNA repair: ELG1-dependent DNA repair inhibition; HEK293T ELG1-luciferase reporter, luminescence, 16 h; DNA damage induced by 5-fluorouridine; Potency, µM (highest dose often 46.1 µM), without a hit: at the top dose activity change, negative = inhibition, most hits filed as inhibitors; actives 2.3% (n = 330,000); note: % is set by controls: 0 for no effect and ±100 for the full control effect; nearly all actives have a fitted effect of over 55% in size
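Quantitative HTS, concentration-response format. 2,000 cells/well co-treated with 5-fluorouridine and compound, 16 hr in 5% CO2 at 37 °C; ONE-Glo luminescence read after 30 min.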
The depositor's hits bear a star; [ ] = dose if it differs, or a comment. Only some compounds are listed: those with a hit (about 9.2% of all), similar ones and a draw of the others. Calls come from the whole dose curve; as a rule, active = well fitted curve in the direction sought with a large enough effect; inconclusive = small, poorly fitted or top-dose-only effect, or another doubt; inactive = no such curve, though single readings can be large; an effect the other way counts as inactive or inconclusive. Potency is the fitted concentration of half-maximal effect.

What do the screens show for `O=C(CN1CCc2ccccc21)Nc1ccc2c(c1)OCCCO2`?
ELG1 genotoxic: inconclusive; FLuc modulator: 12µM*; NPC1 promoter act: inconclusive; Rab9 promoter act: inconclusive; ELG1 DNA repair: inconclusive

How did CC1=Nn2c(nc3sc4c(c3c2=O)CCCC4)SC1 do in these assays?
ELG1 genotoxic: inconclusive; SMN2 splice enh: 10µM*; FLuc modulator: 21.3µM*; NPC1 promoter act: 25.1%; Rab9 promoter act: inconclusive; ELG1 DNA repair: inconclusive

How did CCCCNC(=O)c1nn(-c2ccc(C)cc2)c(=O)c2c1c1ccccc1n2C do in these assays?
SMN2 splice enh: -5.1%; FLuc modulator: -5.5%

What do the screens show for `COc1ccc(/C(N)=N/OC(=O)c2ccc(C)c([N+](=O)[O-])c2)cc1OC`?
ELG1 genotoxic: inconclusive; SMN2 splice enh: -6.7%; FLuc modulator: inconclusive; NPC1 promoter act: 10.5%; Rab9 promoter act: 13.5%; ELG1 DNA repair: inconclusive

What do the screens show for `O=C(OCC(=O)N1CCc2ccccc21)c1ccccc1[N+](=O)[O-]`?
ELG1 genotoxic: inconclusive; FLuc modulator: 0.151µM*; NPC1 promoter act: 0.794µM*; Rab9 promoter act: 0.631µM*; ELG1 DNA repair: inconclusive

What do the screens show for `O=C(c1ccc2oc(CCc3ccccc3)nc2c1)N1CCC(O)CC1`?
ELG1 genotoxic: inconclusive; FLuc modulator: 10.7µM*; NPC1 promoter act: 1.26µM*; Rab9 promoter act: 1µM*; ELG1 DNA repair: inconclusive

Results for O=C1c2ccccc2C(=O)c2[nH]c(=O)[nH]c21 ?
ELG1 genotoxic: -19.0%; FLuc modulator: -0.2%; NPC1 promoter act: -17.0%; Rab9 promoter act: -34.0%; ELG1 DNA repair: 7.3µM*

What do the screens show for `CCc1ccc(NCc2nc3ccccc3c(=O)[nH]2)cc1`?
ELG1 genotoxic: 3.26µM*; SMN2 splice enh: 10µM*; FLuc modulator: 10.7µM*; NPC1 promoter act: inconclusive; Rab9 promoter act: 2.82µM*; ELG1 DNA repair: inconclusive

Results for COc1cc(OC)c(C2CC(=O)Nc3ccc4ccccc4c32)cc1OC (stereo not drawn) ?
SMN2 splice enh: -4.9%; FLuc modulator: -6.4%

How did CCOC(=O)c1sc(NC(=O)C2CC(=O)N(c3ccc(OC)cc3)C2)nc1C (stereo not drawn) do in these assays?
ELG1 genotoxic: -6.7%; FLuc modulator: 0.6%; NPC1 promoter act: -5.4%; Rab9 promoter act: -6.3%; ELG1 DNA repair: inconclusive

Results for C=CCn1c(C)cc(C(=O)COC(=O)COc2ccccc2C#N)c1C ?
ELG1 genotoxic: 8.3%; FLuc modulator: 1.69µM*; NPC1 promoter act: -2.0%; Rab9 promoter act: 8.7%; ELG1 DNA repair: inconclusive

How did CCN(CC)S(=O)(=O)c1cc(NC(=O)Cc2n[nH]c(=O)c3ccccc23)ccc1C do in these assays?
ELG1 genotoxic: -0.8%; FLuc modulator: 2.5%; NPC1 promoter act: -4.1%; Rab9 promoter act: -15.7%; ELG1 DNA repair: 20.6µM*

How did Cc1ccc(C(=O)OCC(=O)Nc2ccc3c(c2)OCO3)o1 do in these assays?
ELG1 genotoxic: 13.0%; SMN2 splice enh: 11.0%; FLuc modulator: -15.3%; NPC1 promoter act: 17.3%; Rab9 promoter act: 14.6%; ELG1 DNA repair: inconclusive

What do the screens show for `Cc1cc2cc(CN(Cc3ccc4c(c3)OCO4)C(=O)c3cnccn3)c3nnnn3c2cc1C`?
ELG1 genotoxic: 0.0%; SMN2 splice enh: -5.8%; FLuc modulator: 5.2%; NPC1 promoter act: -2.9%; Rab9 promoter act: 9.4%; ELG1 DNA repair: 16.4µM*

How did COc1ccc(CCNCc2cc3ccc(C)cc3[nH]c2=O)cc1OC do in these assays?
ELG1 genotoxic: -0.2%; FLuc modulator: -0.7%; NPC1 promoter act: -4.2%; Rab9 promoter act: -1.4%; ELG1 DNA repair: -2.8%

Results for C/C(=N\Nc1ccc(F)cc1F)c1ccc(N2CCOCC2)cc1 ?
ELG1 genotoxic: inconclusive; SMN2 splice enh: inconclusive; FLuc modulator: 15.1µM*; NPC1 promoter act: inconclusive; Rab9 promoter act: inconclusive; ELG1 DNA repair: inconclusive

Results for CCOC(=O)c1cnc2ccc(OC)cc2c1NCCc1ccc(OC)c(OC)c1 ?
ELG1 genotoxic: -7.1%; SMN2 splice enh: -7.9%; FLuc modulator: -19.0%; NPC1 promoter act: -5.5%; Rab9 promoter act: -19.6%; ELG1 DNA repair: 20.6µM*

What do the screens show for `CC(NS(=O)(=O)c1ccc(OCC(=O)N2CCOCC2)cc1)c1ccccc1` (stereo not drawn)?
ELG1 genotoxic: -0.5%; SMN2 splice enh: -11.5%; FLuc modulator: 2.6%; NPC1 promoter act: -0.4%; Rab9 promoter act: -3.7%; ELG1 DNA repair: 0.8%

Results for COc1ccc(CCN(C)C(=O)c2cc(-c3ccccc3)nc3ccccc23)cc1OC ?
ELG1 genotoxic: -12.3%; FLuc modulator: 15.1µM*; NPC1 promoter act: 3.3%; Rab9 promoter act: 18.0%; ELG1 DNA repair: inconclusive

How did CC(=O)c1ccc(NC(=O)c2ccc(C)c(Br)c2)cc1 do in these assays?
ELG1 genotoxic: inconclusive; SMN2 splice enh: 11.2µM*; FLuc modulator: 6.01µM*; NPC1 promoter act: 2.51µM*; Rab9 promoter act: 0.794µM*; ELG1 DNA repair: inconclusive

Results for O=C(N/N=C/c1cccc(F)c1)c1c(O)c2c([nH]c1=O)CCCC2 ?
ELG1 genotoxic: inconclusive; SMN2 splice enh: 12.6µM*; FLuc modulator: inconclusive; NPC1 promoter act: 1.58µM*; Rab9 promoter act: 2µM*; ELG1 DNA repair: inconclusive

Results for O=C(O)CCC(=O)Nc1cccc(-c2nnc(-c3ccccc3)o2)c1 ?
ELG1 genotoxic: 11.0%; FLuc modulator: 21.3µM*; NPC1 promoter act: 2.8%; Rab9 promoter act: -2.4%; ELG1 DNA repair: 5.9%

Results for COCCCNC(=O)c1c[nH]c2ccc(S(=O)(=O)N3CCc4ccccc43)cc2c1=O ?
ELG1 genotoxic: -9.4%; FLuc modulator: -13.4%; NPC1 promoter act: -13.0%; Rab9 promoter act: -9.0%; ELG1 DNA repair: 7.3µM*

What do the screens show for `O=c1c2c3c(sc2nc(NCCOCCO)n1Cc1ccco1)CCCCC3`?
ELG1 genotoxic: -1.3%; FLuc modulator: 16.9µM*; NPC1 promoter act: inconclusive; Rab9 promoter act: -4.9%; ELG1 DNA repair: -0.9%

How did Cc1ccc(CSc2nc3cccnc3n2Cc2ccc(C(=O)NCc3ccco3)cc2)cc1 do in these assays?
FLuc modulator: 0.601µM*

What do the screens show for `NS(=O)(=O)c1ccc2nc(NC(=O)CS(=O)(=O)c3ccccc3)sc2c1`?
ELG1 genotoxic: -0.5%[9.26 µM]; FLuc modulator: -13.4%; NPC1 promoter act: -3.1%; Rab9 promoter act: 9.2%; ELG1 DNA repair: 9.5%

Results for O=C(Nc1cccc(Cl)c1)C1=Cc2cc(Cl)ccc2OC1 ?
ELG1 genotoxic: -5.6%; SMN2 splice enh: -3.9%; FLuc modulator: -19.6%; NPC1 promoter act: -4.9%; Rab9 promoter act: -9.5%; ELG1 DNA repair: -14.1%
